KDM5B inh: blocks human KDM5B histone demethylase activity | Potency, µM (highest dose often 57.7 µM), usual class: inhibitors | KDM5B demethylase, FDH-coupled NADH fluorescence (FDH is formaldehyde dehydrogenase) | hit rate 2.6% among 220,000 | Q9UGL1; further: potency means the concentration at half of the fitted maximal effect; 0% is about no effect; nearly all actives have a fitted effect of over 70% in size
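Coupled FDH/NAD⁺ fluorescence readout. KDM5BΔAP 200 nM final; compound titration, 10 min RT preincubation; substrate mix 12.5 µM H3K4me3, 25 µM 2-OG, 50 µM Fe(II), 100 µM ascorbate, 0.25 mM NAD⁺, 0.25 U/mL FDH; ΔRFU over 30 min.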
IP6K1 inh: IP6K1 kinase inhibition; Q92551; IP6K1 kinase, ADP-Glo luminescence, 2 h; active compounds read low; activity change, % (series mostly up to about 58 µM); hit rate 0.81% among 140,000; AID 1645851; in the data active means activity change below about -25%; further: on the % scale 0 is the no-effect control and ±100 the full control effect
Target sequence (Q92551 whole entry, looked up): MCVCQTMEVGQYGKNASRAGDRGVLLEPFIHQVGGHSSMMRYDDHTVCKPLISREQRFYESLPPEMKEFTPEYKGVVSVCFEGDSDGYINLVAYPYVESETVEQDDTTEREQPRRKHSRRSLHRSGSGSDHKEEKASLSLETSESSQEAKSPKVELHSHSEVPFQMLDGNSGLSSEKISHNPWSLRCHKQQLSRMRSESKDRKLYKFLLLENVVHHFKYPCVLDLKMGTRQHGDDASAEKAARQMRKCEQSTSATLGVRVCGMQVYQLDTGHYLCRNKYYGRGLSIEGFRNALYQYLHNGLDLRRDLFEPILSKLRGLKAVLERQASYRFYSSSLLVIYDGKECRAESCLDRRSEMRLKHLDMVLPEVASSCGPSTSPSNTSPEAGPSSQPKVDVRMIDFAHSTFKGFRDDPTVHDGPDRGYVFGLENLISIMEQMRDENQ
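ADP-Glo luminescence measures ADP made by human IP6K1 during a 2 h RT reaction with ATP/IP6 (mix at 1.3 mM/130 uM); top library doses 57.5 and 19.1 uM final.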
IP6K1 conf: confirmation of human IP6K1 inhibitors; shares compounds with IP6K1 inh; recombinant IP6K1 kinase, ADP-Glo luminescence, 2 h; Potency, µM (series often up to 49 µM), for the others: top-dose activity change, negative = inhibition, usual class: inhibitors; hit rate 13% among 1,200; further: potency means the concentration at half of the fitted maximal effect; on the % scale 0 is the no-effect control and ±100 the full control effect; nearly all actives have a fitted effect of over 65% in size
Active calls of the source: *; i = inactive; ? = inconclusive; / = no result shown; [ ] = remark or other dose. Shown are actives, neighbours in structure and some others; about 2.8% of the full set was active somewhere. Unless noted, the call rests on the fitted dose curve; in most records, active means well fitted inhibition curve with a large enough effect; inconclusive means small, poorly fitted or top-dose-only effect; inactive means no such curve, though single readings can be large or run the other way.

SMILES	KDM5B inh	IP6K1 inh	IP6K1 conf
Cc1ccc(-c2csc(=Nc3ccc(F)cc3)n2Cc2ccc3c(c2)OCO3)cc1C	?	-36*	-5%
CCc1nonc1NC(=O)c1ccc(OCC(C)C)cc1	i	/	/
CCOc1ccc(C(=O)Nc2cccc(Cl)c2N2CCCC2)cc1	i	/	/
COc1ccc(N2CCN(S(=O)(=O)c3ccc(-c4cnc(C5CC5)o4)cc3)CC2)cc1	i	-41*	-7%
CC(C)CCn1c(=O)c2cccnc2n(CC(=O)Nc2ccccc2)c1=O	?	28	/
Cc1cccc(C(=O)N2CCCCC2c2n[nH]c(C)n2)c1 (stereo not drawn)	i	9	/
O=c1c(-c2ccc(O)cc2)coc2cc(O)cc(O)c12	/	-18	/
O=C(c1ccco1)N(Cc1cccnc1)c1nc2ccc(F)cc2s1	i	-27*	-17%
O=C(Nc1cccc(C(F)(F)F)c1)c1cc2nc(-c3ccco3)cc(C(F)(F)Cl)n2n1	?	-7	/
O=C(Nc1ccc([C@@H](O)[C@H]2COCC(=O)N2CC2CC2)cc1)c1ccco1	i	-4	/
COc1ccc(CCNC(=O)CCc2nnc(-c3cccc(OC(C)C)c3)[nH]c2=O)cc1	i	-7	/
CC(=O)Nc1ccc(C)c(NC(=O)c2nc(-c3ccccc3)oc2C)c1	i	/	/
COCCN1CCCC[C@]2(C[C@H](C(=O)O)[C@H](c3ccco3)N2C(=O)Cc2cccs2)C1=O	/	-25*	?
Fc1ccc(CNc2nc3c(-c4ccc(F)cc4)nnn3c3ccccc23)cc1	i	5	/
COc1cccc(C2c3c(oc4ccc(C)cc4c3=O)C(=O)N2CCCN2CCOCC2)c1OC (stereo not drawn)	i	-25*	-2%
Cc1nn(C)cc1-c1ccnc(NCCCN2CCCC(CO)C2)n1 (stereo not drawn)	?	-4	/
COc1ccc(-c2cn3c(n2)sc2cc(C(=O)NCc4cccs4)ccc23)cc1	?	-3	/
COc1ccc(OC)c(NC(=O)Cn2ccn3nc(-c4ccccc4)c(CO)c3c2=O)c1	?	43	/
CC(C)CC(=O)N1C[C@@H](Oc2ccccc2)C[C@H]1C(=O)N1CCOCC1	i	-7	/
CCc1nc2nc(C)c(NS(=O)(=O)c3ccc(F)c(C)c3)c(=O)n2[nH]1	i	-28*	9%
O=C1CC(C(=O)NCc2ccc(C(F)(F)F)cc2)c2ccccc2N1 (stereo not drawn)	i	/	/
COc1ccc(/C=C/C(=O)Oc2ccc(Cl)cc2Cl)cc1	i	/	/
CCn1cc2c3c(cccc31)CN(C(=O)COc1ccc(F)cc1)CC2	?	26	/
COC(=O)C1CN(Cc2cn(Cc3ccc(F)cc3)nn2)CCS(=O)(=O)N1Cc1ccc(C)cc1 (stereo not drawn)	i	/	/
Cc1ccc(-c2csc3ncnc(SCC(=O)O)c23)cc1	i	/	/
SMILES	KDM5B inh	IP6K1 inh	IP6K1 conf
O=C(NC1CCC(O)CC1)c1ccc2c(c1)OCCN(c1ccccc1)C2 (stereo not drawn)	i	0	/
CN1CCC[C@@H]1c1cccnc1	/	-31*	-8%
O=C(Nc1ccc(N2CCC(N3CCCCC3)CC2)c(C(=O)O)c1)c1ccc(Br)cc1	?	-29*	?
CCOC(=O)C1CCN(Cc2cn3c(-c4ccc(OC)cc4)nnc3s2)CC1	i	-25*	13%
CCOC(=O)[C@H]1C[C@]2(CCCCN(CCOC)C2=O)N(C(=O)Cc2cccs2)[C@H]1c1ccco1	/	-6	/
CCCSc1ncc(Cl)c(C(=O)N(Cc2ccccc2)c2ccc(OC)cc2)n1	i	3	/
CC(=O)c1ccc(OC(=O)c2c(-c3ccccc3Cl)noc2C)cc1	i	-42*	-18%
CC(Oc1cccc(Cl)c1)C(=O)Nc1ccc2c(N3CCOCC3)ncnc2c1 (stereo not drawn)	?	7	/
O=C(Cc1nc(-c2c[nH]c(C(=O)N3CCCC3)c2)cs1)NCc1ccccc1	i	/	/
O=C(O)CNS(=O)(=O)c1ccccc1Br	i	/	/
CCCC1NC(=O)N(Cc2ncc(-c3ccc(F)cc3)o2)C1=O (stereo not drawn)	i	/	/
CCCCC1CCC(C(=O)NCc2cccc(NC(=O)C(C)C)c2)CC1 (stereo not drawn)	i	/	/
CC(C)c1ccc(NC(=O)CN2C(=O)NC3(CCCCC3)C2=O)cc1	i	11	/
Cc1cc(C)n(-c2cccc(CN3CCN(C4CCNC4)CC3)c2)n1 (stereo not drawn)	?	9	/
COc1cccc(NC(=O)c2nnn(Cc3ccc(OC)c(Br)c3)c2N)c1	i	-27*	?
CC(C)CN1C(=O)c2cccn2CC1C(=O)Nc1ccccc1F (stereo not drawn)	i	-5	/
O=C1CCN(CC(O)C(F)(F)F)c2ccc(F)cc2CN1CC1CC1 (stereo not drawn)	/	-6	/
CCc1cccc(CC)c1N(COC)C(=O)Cn1c(C)nc2ccccc21	?	-33*	13%
CCOc1ccc(NC(=O)c2cc3c(C)nn(-c4ccccc4)c3s2)cc1	?	-3	/
COc1ccc(CCc2nc3nccc(-c4ccccn4)n3n2)cc1	i	3	/
COc1ccc2c(CCNC(=O)c3ccc(F)cc3)c[nH]c2c1	i	/	/
O=C(Nc1cc(F)ccc1F)c1cc2nc(-c3ccco3)cc(C(F)(F)Cl)n2n1	?	-26*	-16%
CC[C@H](CC#N)OC(=O)N[C@@H](C)c1cccc(NC(=O)Nc2ccc(-c3cnco3)c(OC)c2)c1	/	-39*	?
CCc1nc(-c2c3n(c(=O)n(CC(=O)Nc4ccc(C)c(C)c4)c2=O)CCCC3)no1	i	4	/
Cn1cc(CN2CC[C@@H](c3ccc4c(c3)OCO4)[C@H](O)C2)c2ccccc21	?	-1	/
SMILES	KDM5B inh	IP6K1 inh	IP6K1 conf
CCCCNC(=O)c1cc(Sc2ccc(OCC)cc2)nc2ccccc12	i	-26*	-12%
O=C(Nc1ccccc1Cl)c1cc(S(=O)(=O)N2CCC3(CC2)OCCO3)ccc1F	i	-35*	?
Cn1cc(-c2ccc3nnc(C(F)(F)c4ccc5ncccc5c4)n3n2)cn1	/	1	-19%
COc1cc2c(cc1OC)C(COc1ccc3c(C)cc(=O)oc3c1)N(C(=O)CC(C)C)CC2 (stereo not drawn)	i	-9	/
COc1cccc(Cn2cc(S(=O)(=O)c3ccc(C)cc3)c(=O)c3cc4c(cc32)OCO4)c1	?	-30*	11%
Cc1cccc(Cc2c(C)nc3nc(SCC(=O)NCc4ccc(F)cc4)nn3c2C)c1	?	-37*	?
CC(C)(C)c1nc(C(=O)NCCc2ccc(Cl)cc2)n2ccccc12	?	-5	/
COc1cccc(N2CCN(S(=O)(=O)c3ccc(-c4cnc(C5CC5)o4)cc3)CC2)c1	i	-35*	?
COc1ccccc1OCCNC(=O)c1ccc2c(c1)NC(=O)CS2	i	/	/
Cc1cccc(-n2nc(-c3c(C)nc4scc(CC(=O)NCc5ccccc5)n4c3=O)cc2C)c1	?	28	/
CN(c1ccccc1)c1cc(=O)c2ccnc(-c3cccnc3)c2o1	i	-22	/
COC(=O)c1cc(NC(=O)CC2C(=O)OCCN2Cc2ccccc2)cc(C(=O)OC)c1 (stereo not drawn)	i[11.5 µM]	-33*	9%
Cc1ccccc1NC(=O)c1c(C)oc2ncnc(N3CCOCC3)c12	i	/	/
CN1C(=O)CC[C@H]1c1cccnc1	/	-14	/
O=C(OCC(=O)c1ccc[nH]1)c1cccc(S(=O)(=O)Nc2ccc(F)cc2)c1	i	/	/
